Hits are enriched below; roughly 27% of the tested compounds scored in any of these assays.
CYP2C9 inh = blocks human cytochrome P450 2C9 | P11712 | CYP2C9 Supersomes, luciferin-H conversion, luminescence | inhibition, % at 5 µM | 96,000 compounds, 20% hits | AID 777;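 active means blocking of liver enzyme CYP2C9 beyond about 50% at 5 µM, limit read from the data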
CYP2C19 inh = human CYP2C19 inhibition; CYP2C19 Supersomes, luciferin-H EGE luminescence, 30 min; inhibition, % at 5 µM; 96,000 compounds, 21% hits; AID 778;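 active means CYP2C19 inhibition above a set limit at 5 µM in the primary screen, cut at about 50% in these data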;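 further: plate controls were negative control wells for no effect and 2.5 mM tranylcypromine positive control for full effect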
Target sequence (P33261 whole entry, looked up): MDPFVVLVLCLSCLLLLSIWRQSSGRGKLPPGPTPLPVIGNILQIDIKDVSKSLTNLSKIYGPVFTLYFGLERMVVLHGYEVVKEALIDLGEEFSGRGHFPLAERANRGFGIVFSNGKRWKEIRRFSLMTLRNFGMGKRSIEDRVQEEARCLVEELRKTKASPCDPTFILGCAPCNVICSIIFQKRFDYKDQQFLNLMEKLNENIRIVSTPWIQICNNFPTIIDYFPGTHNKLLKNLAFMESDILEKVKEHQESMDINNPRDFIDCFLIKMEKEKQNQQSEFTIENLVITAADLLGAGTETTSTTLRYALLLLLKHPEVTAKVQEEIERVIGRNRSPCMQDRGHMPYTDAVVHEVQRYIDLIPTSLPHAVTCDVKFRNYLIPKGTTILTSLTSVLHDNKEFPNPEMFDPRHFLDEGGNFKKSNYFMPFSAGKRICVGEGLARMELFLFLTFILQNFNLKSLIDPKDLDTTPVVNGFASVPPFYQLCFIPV
CYP2C9 activ = increases human cytochrome P450 2C9 activity. recombinant CYP2C9, luciferin-H conversion, luminescence; stronger effect = higher value; factor 1 = untreated enzyme, 0 = blocked. AID 1024. activation factor at 5 µM. P11712. 96,000 compounds, 1.4% hits;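 active means activation factor of 2 or more for CYP2C9 at a 5 µM dose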;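 further: 0 = sulfaphenazole-blocked wells and 1 = vehicle-only wells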
Cav32 inh = inhibitors of human Cav3.2 T-type calcium channel | O95180 | Cav3.2-expressing cells, Fluo-4 calcium fluorescence FDSS; stronger effect = lower value | B-score at 10 µM | 100,000 compounds, 4% hits | AID 449739;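 active means single-dose well whose peak fluorescence ratio is a statistical outlier from its plate by either plate-standardised score or position-corrected B-score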
CYP2C19 activ = activators of human cytochrome P450 2C19. P33261. recombinant CYP2C19, luciferin-H EGE luminescence; stronger effect = higher value; 0 = fully inhibited enzyme, 1 = untreated enzyme. activation factor at 5 µM. 96,000 tested, under 10 active. AID 1025;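 active means activation factor of at least 2 at 5 µM in the primary screen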;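 further: 0 = wells with 2.5 mM tranylcypromine and 1 = vehicle-only wells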
* = called active by the depositor; nt = no result given.

SMILES | CYP2C9 inh | CYP2C19 inh | CYP2C9 activ | Cav32 inh | CYP2C19 activ
CCOc1ccc2nc(SCC(=O)N(C)C)[nH]c2c1 | 14.1 | 18.6 | 0.9 | -0.0359 | 0.8
CCn1nc(C(=O)OCc2c(C)noc2C)c2ccccc2c1=O | 76.1* | -35.3 | 0.2 | 0.413 | 1.4
COC(=O)CSc1nc2ccc(C)cc2[nH]1 | -2.7 | 4.5 | 1 | 0.879 | 1
CCOC(=O)c1sc(NC(=O)/C=C/c2cnn(C)c2C)c(C(=O)OC(C)C)c1C | 24.8 | -2.4 | 0.8 | -0.108 | 1
CCn1cc(-c2cc(C(F)(F)F)n3nc(C(=O)O)cc3n2)c(C)n1 | 9.5 | -4.3 | 0.9 | 0.873 | 1
COc1ccc(NC(=O)c2sc(SCc3ccccc3)nc2N)cc1 | 12.3 | 0.3 | 0.9 | -0.69 | 1
COc1ccc(N=C2S/C(=C\c3ccc(N4CCOCC4)o3)C(=O)N2CCc2c[nH]c3ccccc23)cc1 | 64.4* | 32.0 | 0.4 | -2.7 | 0.7
COc1c(Cl)cc(C(=O)Nc2ccccc2C(=O)O)cc1Cl | 72.8* | 4.9 | 0.3 | -1.66 | 1
Cc1ccc(S(=O)(=O)N2c3ccccc3NC(=O)CC2C)cc1 (stereo not drawn) | 3.8 | 3.4 | 1 | -0.174 | 1
CSc1ccc(S(=O)(=O)Nc2ccc(NC(C)=O)cc2)cc1 | 94.5* | 99.9* | 0.1 | nt | 0
CC1CCCN(c2ccc(/C=C(\C#N)c3nn(-c4ccccc4)c(N)c3C#N)cc2[N+](=O)[O-])C1 (stereo not drawn) | 80.1* | 35.3 | 0.2 | -0.769 | 0.6
COc1ncnc2sc(-c3ccccc3)cc12 | 19.5 | 76.5* | 0.8 | -0.016 | 0.2
COC(=O)c1ccc(OCC(O)CN(CC(C)C)CC(C)C)cc1 (stereo not drawn) | 70.9* | 73.6* | 0.3 | -0.333 | 0.3
Fc1ccc(NC(=S)NCCc2ccccc2)c(F)c1F | 44.7 | 82.9* | 0.6 | -2.4 | 0.2
COC(=O)c1cccc(C23CC4(C2)[C@H](CN(Cc2ccc(C(F)(F)F)cc2)[C@@H]4c2ccccc2)C3c2ccc(C(F)(F)F)cc2)c1 (stereo partly drawn) | nt | nt | nt | 0.0316 | nt
COc1ccc2cc3cc(C(=O)NCC4COc5ccccc5O4)oc3nc2c1 (stereo not drawn) | 11.9 | -15.2 | 0.9 | -3.23 | 1.2
CSCCC(NS(=O)(=O)c1ccc2ccccc2c1)C(=O)O (stereo not drawn) | 11.7 | -10.2 | 0.9 | 0.214 | 1.1
CCCSC1=C(C#N)C(c2ccccc2OCC)CC(=O)N1 (stereo not drawn) | 22.7 | 47.4 | 0.8 | 0.668 | 0.5
COc1ccc(NC(=O)c2cc(CN3C(=O)c4ccccc4C3=O)ccc2OC)cn1 | 78.5* | 33.0 | 0.2 | -0.891 | 0.7
NC1=NC[C@H](Cc2ccc(O)cc2)N1CCC12CC3CC(CC(C3)C1)C2 | nt | nt | nt | -0.911 | nt
COc1ccc(-c2onc(C)c2-c2ccccc2)c(O)c1 | 40.6 | 96.0* | 0.6 | -0.743 | 0
CC(C)(C)c1ccc(C(=O)CSc2n[nH]c(=O)[nH]c2=O)cc1 | 52.7* | 2.3 | 0.5 | 0.0428 | 1
CN(C)c1nc2ccc(OCCN3CCCCC3)cc2s1 | 7.8 | 4.3 | 0.9 | 0.526 | 1
CCOC(=O)C1=C(CSc2n[nH]c(N)n2)NC(=O)NC1C (stereo not drawn) | 9.8 | 4.3 | 0.9 | -0.397 | 1
COC(=O)C1=C(N)Oc2cc(C)n(Cc3ccccc3)c(=O)c2C1c1ccccc1 (stereo not drawn) | 74.8* | 44.6 | 0.3 | -2.62 | 0.6
SMILES | CYP2C9 inh | CYP2C19 inh | CYP2C9 activ | Cav32 inh | CYP2C19 activ
O=C(CCN1C(=O)c2ccccc2C1=O)Nc1ccc(F)cc1F | -3.7 | 36.4 | 1 | 1.71 | 0.6
CC(C)CC(OC(=O)c1ccco1)C(=O)NC1CCCCC1 (stereo not drawn) | 87.4* | 83.2* | 0.1 | 0.766 | 0.2
CC1(C)Oc2ccc3ccc(=O)oc3c2/C(=C/NCCN/C=C2\C(=O)C(C)(C)Oc3ccc4ccc(=O)oc4c32)C1=O | 1.2 | 20.4 | 1 | nt | 0.8
COC(=O)N1[C@H](C)C=C[C@]1(Cc1ccccc1)C(=O)NCCCNc1ncc(C(F)(F)F)cc1Cl | nt | nt | nt | -2.23 | nt
COc1ccc(C2C3=C(CC(C)(C)CC3=O)Nc3c2c(=O)[nH]c(=O)n3Cc2ccccc2)cc1OC (stereo not drawn) | 0.3 | 16.4 | 1 | -0.558 | 0.8
CCC(C)Oc1cccc(C(=O)Nc2ccccc2N2CCOCC2)c1 (stereo not drawn) | 73.1* | 67.9* | 0.3 | -5.26* | 0.3
O=C(NCc1ccccn1)c1cc2n(n1)C(C(F)(F)F)CC(c1ccco1)N2 (stereo not drawn) | 1.6 | 7.0 | 1 | 0.593 | 0.9
Cc1ccccc1C(=O)Nc1nc2n(n1)C(c1ccccc1)CC(=O)N2 (stereo not drawn) | 9.8 | -31.4 | 0.9 | -0.392 | 1.3
COc1ccc(-c2cc(C(F)(F)F)nc(SCc3cccc(C(=O)O)c3)n2)cc1 | 14.4 | -3.2 | 0.9 | -1.33 | 1
O=C1CCC(C(=O)N(Cc2ccco2)C2(C(=O)NC3CCCC3)CCCCC2)N1 (stereo not drawn) | -18.9 | -17.1 | 1.2 | -1.88 | 1.2
Cc1cccc(NCc2ccccc2O)c1C | 61.0* | 95.6* | 0.4 | -0.393 | 0
COc1ccc(NC(=O)CSc2nnc(Cc3ccccc3)o2)c(OC)c1 | 25.7 | 70.8* | 0.7 | -0.503 | 0.3
COc1ccc(/C(O)=C2/C(=O)C(=O)N(Cc3cccnc3)C2c2ccco2)cc1OC (stereo not drawn) | 36.6 | 25.9 | 0.6 | -0.443 | 0.7
CC1=NN(c2ccc(F)cc2)C(=O)C1C(c1cccc(O)c1)c1c(C)[nH]n(-c2ccc(F)cc2)c1=O (stereo not drawn) | 59.2* | 7.4 | 0.4 | -2.06 | 0.9
COc1cc(C(=O)NCC2CCCO2)cc(OC)c1OC (stereo not drawn) | nt | nt | nt | 0.487 | nt
Cc1ccc(S(=O)(=O)N2c3ccccc3NC(=O)C2CC(=O)Nc2ccccc2)cc1 (stereo not drawn) | 88.6* | 56.9* | 0.1 | nt | 0.4
COc1ccccc1C(=O)NCC(=O)n1nc(C)cc1C | -197.3 | 5.3 | 3* | 0.415 | 0.9
O=C(CSc1cn(CCNC(=O)c2ccc3ccccc3c2)c2ccccc12)NCc1ccco1 | 8.9 | 25.5 | 0.9 | -1.93 | 0.7
COCc1nnc(NS(=O)(=O)c2ccc(C)cc2)s1 | 52.1* | -7.4 | 0.5 | 0.845 | 1.1
N=c1n(CCN2CCOCC2)c2ccccc2n1Cc1ccccc1Br | -0.3 | -0.3 | 1 | -0.678 | 1
O=C(c1ccc(COc2ccccc2Cl)o1)N1CCCC1 | 46.1 | 30.3 | 0.5 | -1.11 | 0.7
C=CCOC(=O)/C(=C/c1ccco1)NC(=O)/C=C/c1ccccc1 | 73.4* | 77.3* | 0.3 | -1.05 | 0.2
c1ccc(-c2noc(-c3ccco3)n2)nc1 | 36.3 | 77.4* | 0.6 | -0.364 | 0.2
CC(C)CNC(=O)COC(=O)c1cc(Cl)cc(Cl)c1N | -93.6 | 65.7* | 1.9 | -2.05 | 0.3
CCCN1CCN(C(=O)Cn2c(=O)oc3cc(S(=O)(=O)NCc4ccccc4)ccc32)CC1 | 27.0 | -8.9 | 0.7 | 1.2 | 1.1
Cc1cccc(C)c1OCC(=O)NNC(=O)Nc1ccc(Cl)cc1 | -13.6 | 41.9 | 1.1 | -1.64 | 0.6
O=C(NCCO[N+](=O)[O-])c1cccnc1 | nt | nt | nt | 0.0831 | nt
Cc1c(C)n(C(=O)CSc2nccn2C)c2ccccc12 | -15.8 | 78.6* | 1.2 | -0.393 | 0.2
CCN=C(N/N=C/c1ccc([N+](=O)[O-])cc1)SC | 27.1 | 43.2 | 0.7 | -0.0743 | 0.6
Cc1cc(C)n(-c2nc3ccccc3c(=O)n2OCC(=O)OCc2ccccc2)n1 | 18.1 | 6.0 | 0.8 | nt | 0.9
